Bioassay records deposited in PubChem by several laboratories.
NCOA1 inh: SRC1 coactivator transcriptional activity inhibitors, primary screen, cell-based, luminescence | HEK293 GAL4-SRC1 luciferase reporter | hit rate 0.12% among 360,000 | inhibition, % at 3.6 µM;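 active = inhibition above the campaign mean plus 3 SD, with each screening campaign given its own cutoff, cut at about 60% in these data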;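 also: 0% = DMSO treated cells and 100% = gossypol at 36 µM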
NR2F2 inh: NR2F2 transcriptional activity inhibitors, primary screen, cell-based, luciferase reporter, HEK293T, luminescence; HEK293T NGFI-A luciferase reporter; hit rate 0.7% among 370,000; inhibition, % at 8.6 µM;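 active = inhibition above a per-plate cutoff, mean inhibition of test wells between control levels plus 3 SD, cut at about 38% in these data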;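 also: cells cotransfected with COUP-TFII expression vector driving the NGFI-A reporter; 0% = median of COUP-TF2 test wells and 100% = reporter-only cells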
Gli-Sufu block: Gli-Sufu pathway antagonists, primary screen, luciferase luminescence, Sufu-KO-LIGHT cells, uHTS. hit rate 0.74% among 340,000. AID 588413, 2011. Sufu-KO-LIGHT fibroblasts, Gli luciferase reporter luminescence. inhibition, % at 5 µM;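 active = inhibition above about 55%, limit read from the data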;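 also: 0% = DMSO-treated cells and 100% = wells with medium but no cells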
SRC2 inh: inhibition of GAL4-SRC2 driven luciferase reporter, primary screen, SRC2 inhibitor project, cell-based, luminescence | Nuclear receptor coactivator 2 (Homo sapiens), Q15596 | HEK293 GAL4-SRC2 luciferase reporter | inhibition, % at 9 µM | hit rate 0.17% among 370,000 | AID 651957, 2012;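 active = inhibition above the mean inhibition of all tested compounds plus 3 SD, set per campaign, cut at about 52% in these data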;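 also: 0% = DMSO treated cells and 100% = cells given Gossypol at 36 µM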
SRC3 inh: SRC3 coactivator transcriptional activity inhibitors, primary screen, cell-based, luminescence. Nuclear receptor coactivator 3 (Homo sapiens), Q9Y6Q9. HEK293 GAL4-SRC3 luciferase reporter. inhibition, % at 3.6 µM. hit rate 0.17% among 360,000. AID 588352, 2011;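 active = inhibition above a per-campaign cutoff, the mean of all compounds plus 3 SD, cut at about 60% in these data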;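 also: 0% = DMSO-treated cells and 100% = gossypol-treated cells at 36 µM; higher means less SRC3-driven luciferase light from the GAL4 reporter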
LRH-1 inv ag: LRH-1 (NR5A2) inverse agonists, primary screen, cell-based, luminescence, HEK293T, StAR-luciferase reporter. Nuclear receptor subfamily 5 group A member 2 (Homo sapiens), O00482. LRH-1 transfected, 24 h. inhibition, % at 3.6 µM. hit rate 0.13% among 360,000;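 active = inhibition above the mean inhibition of all tested compounds plus 3 SD, cut at about 73% in these data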;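 also: 0% = DMSO wells and 100% = reporter-only cells lacking LRH-1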
Gli antag conf: Gli-SUFU pathway antagonists, confirmation, single concentration, luciferase luminescence, Sufu-KO-LIGHT cells. shares compounds with Gli-Sufu block. Gli luciferase reporter. inhibition, % at 5 µM. hit rate 40% among 2,500;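 active = mean inhibition at 5 µM reaching about 45%, limit read from the data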;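 also: plate controls were DMSO-treated cells for no effect and wells lacking cells for full effect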
Gli cytotox: cytotoxicity in Sufu-KO-LIGHT cells, confirmation, cytotoxicity control for Gli-SUFU antagonist project, cell-based, ATP luminescence, single concentration. hit rate 32% among 2,500. AID 651994, 2013. cytotoxicity, % at 5 µM. shares compounds with Gli-Sufu block;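 active = mean cytotoxicity at 5 µM above about 25%, limit read from the data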;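 also: cells exposed to compound overnight for roughly 16 to 18 hours; plate controls were DMSO wells with cells for no effect and medium without cells for full effect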
Wnt3a cs: Wnt3a reporter signal inhibition, confirmation, counter-screen for Gli-SUFU antagonist project, Wnt-LIGHT cells, luminescence, single concentration. AID 651995, 2013. shares compounds with Gli-Sufu block. inhibition, % at 6.25 µM. hit rate 20% among 2,500. Wnt3a-driven luciferase reporter;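 active = mean inhibition above about 25%, limit read from the data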
The depositor's hits bear a star; . = no result shown. Rows were chosen to be rich in hits. Some 1.3% of all compounds tested hit in one or more screens of this group.

SMILES	NCOA1 inh	NR2F2 inh	Gli-Sufu block	SRC2 inh	SRC3 inh	LRH-1 inv ag	Gli antag conf	Gli cytotox	Wnt3a cs
CC(C)[C@@H]1OC(=O)[C@@H]2CCCN2C(=O)[C@H](C)OC(=O)[C@H](C)[C@@H](C(C)C)NC(=O)[C@@H]2CCCN2C(=O)[C@H]([C@H](C)Cc2ccccc2)NC(=O)[C@@H]2CCCN2C(=O)[C@@H](C(C)C)N(C)C1=O	.	8	.	.	.	.	.	.	.
COc1cc(N/C(=C\C(=O)c2ccccc2)c2ccccc2)ccc1Cl	.	-23	.	-39	.	.	.	.	.
CC(=O)N1CCOc2ccc(S(=O)(=O)NCC3CCC(C(=O)NCCC(C)C)CC3)cc21 (stereo not drawn)	12	14	-5	-17	2	-3	.	.	.
Cc1ccc(CNC(=O)C23CN(Cc4ccccc4)CC2C(c2ccc([N+](=O)[O-])cc2)=NO3)o1 (stereo not drawn)	-4	-5	98*	-3	4	3	18	3	-82
COc1cccc(CNC(=O)C(NS(=O)(=O)c2ccc3c(c2)CCN3C(C)=O)C(C)C)c1 (stereo not drawn)	-34	6	61*	-31	-38	-1	-3	24	-31
CC(=O)Nc1ccc(NC(=S)NC(=O)/C=C/c2ccc(Cl)cc2)cc1	2	14	-6	-24	4	-15	.	.	.
Cc1ccccc1NS(=O)(=O)c1ccc(C(=O)NCCCN2CCOCC2)cc1	-2	3	0	-12	7	12	.	.	.
COc1cccc(-c2nc(-c3cccs3)no2)c1	-99	-81	-64	-80	-112	-136	.	.	.
CCOC(=O)C1=C(C)N(c2ccccc2)C(=O)C1	-11	-6	76*	16	-19	1	24	11	6
Cc1cc(C#N)c(C)c(SCc2[nH]nc3c2C(c2ccccc2)C(C#N)=C(N)O3)n1 (stereo not drawn)	-10	1	58*	-35	0	0	25	16	0
Cc1cc(N2CCN(S(C)(=O)=O)C[C@@H]2C)ccc1N1CCN(Cc2ccccc2)[C@@H](C)C1	.	-6	.	6	.	.	.	.	.
COP(N)(=O)C(CC(C)C)NC(=O)OCc1ccccc1 (stereo not drawn)	.	-1	.	8	.	.	.	.	.
Nc1ccc(Br)cc1-c1nc2ccccc2[nH]c1=O	-7	0	52	-47	-21	-17	69*	34*	7
C/C(=N/NC(=O)c1ccccn1)c1ccncc1	-61	-10	3	-43	-92	-133	.	.	.
CNc1ncn(-c2c(C)cccc2C)c(=O)n1	.	-10	.	9	.	.	.	.	.
CCC(C)NC(=O)CN(c1cc(Cl)ccc1OC)S(C)(=O)=O (stereo not drawn)	-2	14	-6	0	10	-9	.	.	.
CCCCCn1c(CCC(=O)Oc2ccccc2OC)nc2c1c(=O)[nH]c(=O)n2CCCC	-16	10	-1	5	19	-15	.	.	.
COC(=O)c1ccc(/C=C2/SC(=S)N(CCCC(=O)Nc3ccccn3)C2=O)cc1	-4	10	9	4	13	4	.	.	.
COc1ccccc1C(=O)Nc1ccc2oc(-c3ccc(F)cc3)nc2c1	-18	2	95*	-23	-14	2	-12	16	-71
CC(C)COc1cccc(C(=O)Nc2ccc(S(=O)(=O)N3CCOCC3)cc2)c1	-1	17	5	-12	19	-2	.	.	.
O=C(Cc1ccc(N2CCNC2=O)cc1)N1CCCC(Nc2cccc(F)c2)C1 (stereo not drawn)	-14	7	53	-13	-22	19	17	41*	-48
Cc1cc(Nc2ccc(OC(F)F)cc2)cc(=O)n1-c1ccc(OC(F)F)cc1	.	28	.	-11	.	.	.	.	.
CCC1(C)Cc2ccccc2-c2c1c(=O)n(Cc1ccccc1)c1nnnn21 (stereo not drawn)	2	4	75*	-3	-1	-4	28	3	-1
COc1ccc(C2C=C(C)Nc3nc4ccccc4n32)cc1 (stereo not drawn)	-45	-17	98*	-34	-47	-36	9	24	-26
C[C@@H]1C=CCCO[C@]12C(=O)N(Cc1ccc(F)cc1)c1ccccc12	.	4	.	14	.	.	.	.	.
SMILES	NCOA1 inh	NR2F2 inh	Gli-Sufu block	SRC2 inh	SRC3 inh	LRH-1 inv ag	Gli antag conf	Gli cytotox	Wnt3a cs
O=C(c1ccccc1)N1CCN(C(=O)N2CCOCC2)CC1	4	6	3	19	10	-4	.	.	.
COc1ccc(-n2c(-c3ccc(Br)cc3)c[n+]3c2CCC3)cc1	-3	20	80*	-12	22	20	80*	38*	9
CC(C)(C)c1ccc(C#C[C@@H]2C=C[C@H](O)[C@@H](COC(=O)Nc3ccccc3)O2)cc1	.	24	.	-8	.	.	.	.	.
CC(C)(C)OC(=O)NCCc1ccccc1/C=C/S(=O)(=O)NCc1ccccc1	.	10	.	-18	.	.	.	.	.
COc1ccc2c(c1)c(CC(=O)OCC(N)=O)c(C)n2C(=O)c1ccc(Cl)cc1	-3	16	64*	-33	10	5	12	-3	-7
O=C(N[C@H](C(=O)N1CCC[C@H]1C(=O)NC1CCCC1)C1CCCCC1)c1ccco1	.	-14	.	17	.	.	.	.	.
O=C(Nc1cccnc1)c1cccc(S(=O)(=O)N2CCc3ccccc32)c1	4	22	2	25	-6	16	.	.	.
COc1ccccc1CNC(=O)C[C@H]1CC[C@H]2[C@@H](COc3ccc(NC(=O)Nc4ccccc4)cc3C(=O)N2C)O1	.	6	.	-17	.	.	.	.	.
Cc1ccc(-n2c(=O)[nH]c3ncccc3c2=O)cc1	-6	12	-3	5	12	6	.	.	.
COc1ccc(C(=O)NC2CC3CCCC(C2)N3Cc2ccccc2)cc1OC (stereo not drawn)	-20	10	57*	19	-16	-2	11	-5	-29
